# Measurements published in PubChem BioAssay (NCATS).
# Values joined by “and” are separate entries in the source; they are usually repeats but may differ in a detail not shown here. Equal values may be shown once. Records with an inconclusive call do not appear. Entries that show only a call come without a potency. Active and inactive are the calls of the source. Calls come from the whole dose curve; as a rule, active = well fitted inhibition curve with a large enough effect; inconclusive = small, poorly fitted or top-dose-only effect; inactive = flat fitted curve, though single readings scatter. Peptide text beside a SMILES is read from it.
# Biological target: Glutathione peroxidase 1 (Homo sapiens) (UniProt P07203)
# Experiment: Primary qHTS Assay for Inhibitors of Recombinant Selenoprotein Glutathione Peroxidase 1 (GPX1) (AID 1845191); note: nearly all actives have a fitted effect of over 65% in size
# Conditions: recombinant GPX1, GR-coupled NADPH fluorescence, 15 min; series mostly up to 48.8 µM
# Summary of the method: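 10 nM GPX1 + cpd, 30 min RT; start w/ 1 mM GSH, 0.5 mM cumene hydroperoxide, 0.5 mM NADPH, 100 nM GR, 0.01% BSA; buffer 50 mM Tris-HCl pH 7.5, 2 mM EDTA, 150 mM NaCl; Fl 340/450, 0 & 15 min.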
# Potency is the fitted concentration of half-maximal effect.
# Glutathione peroxidase 1 (Homo sapiens), sequence (P07203 whole entry, looked up): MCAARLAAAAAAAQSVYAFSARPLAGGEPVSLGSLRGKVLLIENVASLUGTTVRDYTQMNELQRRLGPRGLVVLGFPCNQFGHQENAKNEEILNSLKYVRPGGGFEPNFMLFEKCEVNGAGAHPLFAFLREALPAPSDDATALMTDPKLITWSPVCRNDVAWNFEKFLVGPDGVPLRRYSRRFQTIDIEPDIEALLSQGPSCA
row,Compound,Potency
1,CC1=C(C)C(=O)C(C(CCCCCC(=O)O)c2ccccc2)=C(C)C1=O (configuration not stated),inactive
2,CCC[C@@H]1C[C@@H](C(=O)N[C@@H]([C@H]2O[C@H](SC)[C@H](O)[C@@H](O)[C@H]2O)[C@@H](C)O)N(C)C1,inactive
3,CCCCCCCCCCCCCCCCCCCCCCO,inactive
4,O=C(NC(Cc1cc(=O)[nH]c2ccccc12)C(=O)O)c1ccc(Cl)cc1 (configuration not stated),inactive
5,O=C(NCCO[N+](=O)[O-])c1cccnc1,inactive
6,COC(=O)[C@H](Cc1ccccc1)NC(=O)[C@@H](N)CC(=O)O (H-Asp-Phe-OMe),inactive
7,COc1cc(C(C)=O)ccc1OCCCN1CCC(c2noc3cc(F)ccc23)CC1,inactive
8,Cc1ccc(S(=O)(=O)NC(=O)NN2CC3CCCC3C2)cc1 (configuration not stated),inactive
9,CC1Cc2ccccc2N1NC(=O)c1ccc(Cl)c(S(N)(=O)=O)c1 (configuration not stated),inactive
10,Nc1cc(C(Cl)=C(Cl)Cl)c(S(N)(=O)=O)cc1S(N)(=O)=O,inactive
11,Cc1nc2n(c(=O)c1CCN1CCC(c3noc4cc(F)ccc34)CC1)CCCC2,inactive
12,Cc1ccc(C)c(OCCCC(C)(C)C(=O)O)c1,inactive
13,CCN(CC)CCOc1ccc(Cc2ccccc2)cc1,inactive
14,O=C(O)c1cn(-c2ccc(F)cc2)c2cc(N3CCNCC3)c(F)cc2c1=O,inactive
15,CCCOc1ccc2nc(NC(=O)OC)[nH]c2c1,inactive
16,Nc1ccn([C@@H]2O[C@H](CO)[C@@H](O)C2O)c(=O)n1 (some centres not stated),inactive
17,O=C1CCc2ccc(OCCCCN3CCN(c4cccc(Cl)c4Cl)CC3)cc2N1,inactive
18,CCCCc1ccc2nc(NC(=O)OC)[nH]c2c1,inactive
19,Cc1nccn1CC1CCc2c(c3ccccc3n2C)C1=O (configuration not stated),inactive

row,Compound,Potency
1,C[Se]CCC(N)C(=O)O (configuration not stated),inactive
2,Cc1cc2c(s1)Nc1ccccc1N=C2N1CCN(C)CC1,16.1 µM (active)
3,Cc1ncc([N+](=O)[O-])n1CC(C)O (configuration not stated),inactive
4,CC(S)C(=O)NCC(=O)O (configuration not stated),inactive
5,CC(C)Oc1ccc2c(=O)c(-c3ccccc3)coc2c1,inactive
6,Cc1cc2cc3c(C)cc(=O)oc3c(C)c2o1,inactive
7,CCC(C)(Oc1ccc(C2(c3ccc(OC(C)(CC)C(=O)O)cc3)CCCCC2)cc1)C(=O)O (configuration not stated),inactive
8,COC(=O)C1=C(C)NC(C)=C(C(=O)OC(C)C)C1c1cccc2nonc12 (configuration not stated),inactive
9,CCOc1cc(CC(=O)N[C@@H](CC(C)C)c2ccccc2N2CCCCC2)ccc1C(=O)O,inactive
10,Nc1ccc(S(N)(=O)=O)cc1,inactive
11,CN1CCC(=C2c3ccccc3CCc3sccc32)CC1,inactive
12,COc1cc2c(N3CCN(C(=O)Nc4ccc(OC(C)C)cc4)CC3)ncnc2cc1OCCCN1CCCCC1,inactive
13,c1ccc2[nH]c(-c3cscn3)nc2c1,inactive
14,CC(=O)Nc1ccc(O)cc1,inactive
15,COc1cc(OC)c(C(=O)CCCN2CCCC2)c(OC)c1,inactive
16,O=C(NCC1CCCCN1)c1cc(OCC(F)(F)F)ccc1OCC(F)(F)F (configuration not stated),inactive
17,Cc1cc(=O)oc2cc(O)ccc12,18 µM (active) and 4.09 µM (active)
18,CC1(C)CCC(C)(C)c2cc(NC(=O)c3ccc(C(=O)O)cc3)ccc21,inactive
